From the supplement of paper PMC10849652
Targets with a hit are over-represented here; the source holds about 7,900 in all. About 0.6% of all pairs of compound and target were hits.

Tests used:
Test in all cases: log2 fold change, soluble protein after heating vs DMSO (PISA); higher = thermal stabilisation; K562 cells, 10 uM, 30 min; active = over 0.2 and 3.5 SD of the protein, either way, in both replicates (recomputed)
[1] = compound: COC1=CC=C(C=C1)CN2C=CC3=C2C=C(C=C3)C(=O)NO
In short: (§1)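 Quantification of soluble protein used TMTpro 16plex LC-MS/MS, with channel sums equalised. Samples were the supernatant after 21,000xg for 90 min of pooled aliquots from K562 cells (2×10^6 cells/mL) treated with 10 μM compound for 30 min, heated for 3 min over 48°C-58°C, and extracted in PBS with 0.5% NP-40 at 4°C. Values, from duplicates, describe thermal stability against control samples on a log2 fold-change scale.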

zotarolimus = compound: CO[C@H]1C[C@@H]2CC[C@@H](C)[C@@](O)(O2)C(=O)C(=O)N2CCCC[C@H]2C(=O)O[C@H]([C@H](C)C[C@@H]2CC[C@H](n3cnnn3)[C@H](OC)C2)CC(=O)[C@H](C)/C=C(\C)[C@@H](O)[C@@H](OC)C(=O)[C@H](C)C[C@H](C)/C=C/C=C/C=C/1C [zotarolimus]
In short: as §1

idasanutlin = compound: COc1cc(C(=O)O)ccc1NC(=O)[C@@H]1N[C@@H](CC(C)(C)C)[C@](C#N)(c2ccc(Cl)cc2F)[C@H]1c1cccc(Cl)c1F [idasanutlin]
In short: as §1

alisertib = compound: COc1cc(Nc2ncc3c(n2)-c2ccc(Cl)cc2C(c2c(F)cccc2OC)=NC3)ccc1C(=O)O [alisertib]
In short: as §1

[2] = compound: COc1cc2nc(-c3cc(F)ccc3O)nc(N[C@@H]3CNC[C@H]3C(C)(C)O)c2cc1OC
In short: as §1

gefitinib = compound: COc1cc2ncnc(Nc3ccc(F)c(Cl)c3)c2cc1OCCCN1CCOCC1 [gefitinib]
In short: as §1

[3] = compound: COc1cccc2cc(-c3nc([C@H]4CC[C@H](C(=O)O)CC4)n4ncnc(N)c34)[nH]c12
In short: as §1

lapatinib = compound: CS(=O)(=O)CCNCc1ccc(-c2ccc3ncnc(Nc4ccc(OCc5cccc(F)c5)c(Cl)c4)c3c2)o1 [lapatinib]
In short: as §1

pictilisib = compound: CS(=O)(=O)N1CCN(Cc2cc3nc(-c4cccc5[nH]ncc45)nc(N4CCOCC4)c3s2)CC1 [pictilisib]
In short: as §1

crizotinib = compound: C[C@@H](Oc1cc(-c2cnn(C3CCNCC3)c2)cnc1N)c1c(Cl)ccc(F)c1Cl [crizotinib]
In short: as §1

[4] = compound: C[C@@H]1COCCN1C2=NC(=NC(=C2)C3(CC3)S(=O)(=O)C)C4=C5C=CNC5=CC=C4
In short: as §1

[5] = compound: C[C@H](C1=CC=C(C=C1)C(=O)NC2=C3C=CNC3=NC=C2)N
In short: as §1

duvelisib = compound: C[C@H](Nc1ncnc2nc[nH]c12)c1cc2cccc(Cl)c2c(=O)n1-c1ccccc1 [duvelisib]
In short: as §1

gandotinib = compound: Cc1cc(Nc2cc(CN3CCOCC3)c3nc(C)c(Cc4ccc(Cl)cc4F)n3n2)n[nH]1 [gandotinib]
In short: as §1

tozasertib = compound: Cc1cc(Nc2cc(N3CCN(C)CC3)nc(Sc3ccc(NC(=O)C4CC4)cc3)n2)n[nH]1 [tozasertib]
In short: as §1

[6] = compound: Cc1cc(SCc2sc(-c3ccc(C(F)(F)F)cc3)nc2C)ccc1OCC(=O)O
In short: as §1

doramapimod = compound: Cc1ccc(-n2nc(C(C)(C)C)cc2NC(=O)Nc2ccc(OCCN3CCOCC3)c3ccccc23)cc1 [doramapimod]
In short: as §1

ispinesib = compound: Cc1ccc(C(=O)N(CCCN)[C@@H](c2nc3cc(Cl)ccc3c(=O)n2Cc2ccccc2)C(C)C)cc1 [ispinesib]
In short: as §1

filanesib = compound: CON(C)C(=O)N1N=C(c2cc(F)ccc2F)S[C@@]1(CCCN)c1ccccc1 [filanesib]
In short: as §1

[7] = compound: CS(=O)(=O)c1ccc(-c2cnc(N)c(C(=O)Nc3ccccc3)n2)cc1
In short: as §1

Measured: log2 fold change

SCYL3 isoform 2 (UniProt Q8IZE3)
inactive: [1] 0.017 | zotarolimus 0.008 | idasanutlin -0.117 | alisertib 0.063 | [2] 0.039 | gefitinib 0.063 | [3] 0.032 | lapatinib -0.084 | pictilisib 0.018 | crizotinib -0.118 | [4] -0.106 | [5] -0.044 | duvelisib 0.129 | gandotinib -0.069 | tozasertib -0.113 | [6] -0.024 | doramapimod -0.01 | ispinesib -0.041

RPS3 (UniProt E9PJN9)
inactive: pictilisib 0.129 | duvelisib 0.102 | gandotinib -0.017 | tozasertib -0.215 | [6] 0.148 | ispinesib -0.224

SEMG2 (UniProt Q02383)
UniProt Q02383, sequence (Q02383 whole entry, looked up): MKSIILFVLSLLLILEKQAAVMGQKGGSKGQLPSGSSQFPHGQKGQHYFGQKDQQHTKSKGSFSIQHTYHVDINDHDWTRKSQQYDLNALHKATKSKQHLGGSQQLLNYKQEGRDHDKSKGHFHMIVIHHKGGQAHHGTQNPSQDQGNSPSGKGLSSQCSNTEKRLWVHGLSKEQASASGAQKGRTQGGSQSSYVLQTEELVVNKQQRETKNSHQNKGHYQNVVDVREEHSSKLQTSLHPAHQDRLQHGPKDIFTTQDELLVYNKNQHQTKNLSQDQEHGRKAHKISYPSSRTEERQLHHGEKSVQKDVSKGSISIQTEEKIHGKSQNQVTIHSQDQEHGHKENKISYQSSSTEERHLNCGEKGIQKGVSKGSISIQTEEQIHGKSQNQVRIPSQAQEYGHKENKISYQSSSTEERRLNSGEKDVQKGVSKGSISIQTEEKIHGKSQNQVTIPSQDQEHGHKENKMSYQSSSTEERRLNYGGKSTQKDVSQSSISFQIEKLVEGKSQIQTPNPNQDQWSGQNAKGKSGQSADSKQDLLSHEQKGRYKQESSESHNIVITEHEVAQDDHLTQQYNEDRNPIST
inactive: filanesib -0.002 | zotarolimus -0.021 | idasanutlin -0.135 | alisertib 0.005 | gefitinib -0.008 | [3] 0.063 | pictilisib -0.021 | [7] -0.058 | [4] 0.096 | [5] -0.021 | gandotinib -0.032 | tozasertib -0.043

SLC1A3 (UniProt P43003)
inactive: zotarolimus -0.097 | idasanutlin 0 | alisertib 0.017 | [2] 0.118 | gefitinib -0.023 | [3] 0.012 | lapatinib -0.03 | pictilisib 0.02 | [4] 0.167 | [5] -0.039 | duvelisib -0.084 | gandotinib -0.042 | tozasertib -0.194 | [6] 0.201 | ispinesib 0.126

SDCBP isoform 2 (UniProt O00560)
inactive: filanesib -0.08 | alisertib -0.236 | [2] 0.045 | gefitinib -0.054 | [3] 0.034 | lapatinib -0.04 | pictilisib 0.228 | [7] 0.093 | [4] -0.108 | duvelisib 0.019 | gandotinib 0.058 | tozasertib 0.045 | [6] 0.069 | ispinesib -0.185

RBMY1E (UniProt A6NEQ0)
active: [2] -0.476
inactive: [1] 0.078 | zotarolimus 0.083 | alisertib -0.035 | gefitinib -0.07 | [3] 0.126 | lapatinib 0.044 | pictilisib 0.015 | crizotinib -0.122 | [5] -0.12 | gandotinib -0.137 | tozasertib 0.113 | doramapimod -0.007 | ispinesib -0.148

RPS6KA5 (UniProt O75582)
inactive: [1] -0.276 | alisertib -0.076 | [2] -0.185 | [3] 0.131 | lapatinib 0.057 | crizotinib -0.393 | [4] 0.045 | doramapimod -0.016 | ispinesib 0.018

RICTOR isoform 3 (UniProt Q6R327)
UniProt Q6R327, sequence (Q6R327 whole entry, looked up): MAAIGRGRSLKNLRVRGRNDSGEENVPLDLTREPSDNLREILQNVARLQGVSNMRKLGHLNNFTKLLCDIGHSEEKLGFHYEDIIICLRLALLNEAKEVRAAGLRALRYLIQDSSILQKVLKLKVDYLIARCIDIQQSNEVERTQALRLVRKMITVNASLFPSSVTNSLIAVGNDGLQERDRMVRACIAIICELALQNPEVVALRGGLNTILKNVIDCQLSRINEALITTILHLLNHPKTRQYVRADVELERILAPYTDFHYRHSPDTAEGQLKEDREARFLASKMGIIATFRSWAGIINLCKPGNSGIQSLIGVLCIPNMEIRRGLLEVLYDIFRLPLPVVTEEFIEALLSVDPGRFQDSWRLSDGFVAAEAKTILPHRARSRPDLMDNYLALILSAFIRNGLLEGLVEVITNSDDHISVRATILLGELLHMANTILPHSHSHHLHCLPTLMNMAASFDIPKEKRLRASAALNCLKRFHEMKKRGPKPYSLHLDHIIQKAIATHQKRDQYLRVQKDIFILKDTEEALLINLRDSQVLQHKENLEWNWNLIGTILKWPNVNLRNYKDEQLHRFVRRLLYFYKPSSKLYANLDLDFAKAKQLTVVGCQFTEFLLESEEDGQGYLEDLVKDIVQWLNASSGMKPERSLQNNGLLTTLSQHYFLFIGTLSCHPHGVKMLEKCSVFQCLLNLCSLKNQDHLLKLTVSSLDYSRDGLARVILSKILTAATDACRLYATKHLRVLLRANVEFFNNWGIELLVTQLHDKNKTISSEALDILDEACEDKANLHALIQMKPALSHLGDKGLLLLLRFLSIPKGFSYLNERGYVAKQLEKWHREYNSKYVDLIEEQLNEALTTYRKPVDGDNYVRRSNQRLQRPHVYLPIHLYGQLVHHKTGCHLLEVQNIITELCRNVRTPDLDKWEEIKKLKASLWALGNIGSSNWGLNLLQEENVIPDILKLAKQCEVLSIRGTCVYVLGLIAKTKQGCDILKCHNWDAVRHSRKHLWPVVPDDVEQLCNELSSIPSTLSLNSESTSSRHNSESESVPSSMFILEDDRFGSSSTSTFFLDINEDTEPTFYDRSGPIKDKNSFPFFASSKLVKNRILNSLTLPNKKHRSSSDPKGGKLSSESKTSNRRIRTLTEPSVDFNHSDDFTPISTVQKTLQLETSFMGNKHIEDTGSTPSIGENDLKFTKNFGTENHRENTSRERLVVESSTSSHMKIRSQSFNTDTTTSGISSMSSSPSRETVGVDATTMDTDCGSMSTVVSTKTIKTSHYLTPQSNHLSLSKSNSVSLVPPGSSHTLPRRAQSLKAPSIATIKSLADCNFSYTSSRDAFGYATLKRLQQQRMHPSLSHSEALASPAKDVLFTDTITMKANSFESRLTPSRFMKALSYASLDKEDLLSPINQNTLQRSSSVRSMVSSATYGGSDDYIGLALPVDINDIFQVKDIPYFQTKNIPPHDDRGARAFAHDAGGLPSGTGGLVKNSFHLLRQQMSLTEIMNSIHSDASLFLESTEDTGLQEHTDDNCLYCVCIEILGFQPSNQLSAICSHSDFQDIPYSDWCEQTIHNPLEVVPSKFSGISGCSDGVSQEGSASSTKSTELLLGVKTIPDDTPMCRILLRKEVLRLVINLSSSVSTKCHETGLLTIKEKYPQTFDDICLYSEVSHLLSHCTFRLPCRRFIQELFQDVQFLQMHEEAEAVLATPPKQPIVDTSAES
inactive: filanesib -0.028 | idasanutlin -0.066 | [2] 0.003 | gefitinib 0.059 | lapatinib 0.186 | pictilisib -0.062 | [7] -0.017 | [4] -0.146 | duvelisib -0.027 | gandotinib -0.015 | tozasertib -0.127 | [6] -0.072

S100A10 (UniProt P60903)
UniProt P60903, sequence (P60903 whole entry, looked up): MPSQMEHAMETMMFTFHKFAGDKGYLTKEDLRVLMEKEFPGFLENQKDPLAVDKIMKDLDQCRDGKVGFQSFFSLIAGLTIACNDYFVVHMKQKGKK
inactive: filanesib -0.143 | zotarolimus -0.045 | idasanutlin 0.165 | [2] 0.093 | gefitinib 0.305 | lapatinib 0.01 | pictilisib -0.056 | [7] -0.004 | [5] 0.063 | gandotinib 0.131 | tozasertib 0.057

SCLT1 (UniProt Q96NL6)
active: [1] 0.433
inactive: filanesib -0.063 | zotarolimus 0.079 | alisertib -0.205 | gefitinib -0.022 | [3] 0.046 | pictilisib 0.185 | [7] 0.148 | crizotinib 0.003 | [5] -0.081 | duvelisib 0.038 | gandotinib 0.149 | tozasertib -0.144 | [6] -0.028 | doramapimod 0.055

SCAMP2 (UniProt O15127)
active: [5] -0.544
inactive: filanesib 0.036 | zotarolimus 0.171 | idasanutlin -0.1 | alisertib -0.087 | [2] -0.035 | gefitinib 0.036 | [3] 0.042 | lapatinib 0.009 | pictilisib 0.199 | [7] 0.019 | [4] -0.213 | duvelisib 0.009 | gandotinib 0.034 | tozasertib 0.044 | [6] -0.065 | ispinesib -0.073

RRP36 (UniProt Q96EU6)
inactive: filanesib 0.372 | zotarolimus -0.054 | idasanutlin 0.203 | alisertib -0.217 | [2] 0.01 | gefitinib -0.042 | [3] -0.268 | lapatinib 0.088 | pictilisib -0.181 | [7] -0.115 | [4] -0.645 | [5] 0.271 | duvelisib -0.16 | gandotinib 0.182 | tozasertib 0.031 | [6] 0.022 | ispinesib 0.043

RPS3A (UniProt D6R9B6)
inactive: filanesib 0.228 | idasanutlin 0.079 | [7] -0.014 | duvelisib -0.015 | tozasertib -0.134 | [6] 0.069

SDC3 (UniProt O75056)
UniProt O75056, sequence (O75056 whole entry, looked up): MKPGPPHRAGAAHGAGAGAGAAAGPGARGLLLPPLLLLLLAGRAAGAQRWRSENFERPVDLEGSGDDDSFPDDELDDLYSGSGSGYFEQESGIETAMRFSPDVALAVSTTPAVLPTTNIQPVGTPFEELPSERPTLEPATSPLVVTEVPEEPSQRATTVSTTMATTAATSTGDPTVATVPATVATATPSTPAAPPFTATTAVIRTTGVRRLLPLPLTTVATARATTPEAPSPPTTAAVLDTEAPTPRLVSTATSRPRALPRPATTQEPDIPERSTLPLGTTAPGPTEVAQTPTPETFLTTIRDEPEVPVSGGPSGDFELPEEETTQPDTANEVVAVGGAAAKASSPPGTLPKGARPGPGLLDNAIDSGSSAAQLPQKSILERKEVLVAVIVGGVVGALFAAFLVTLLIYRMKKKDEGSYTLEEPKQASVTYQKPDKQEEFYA
inactive: filanesib 0.081 | zotarolimus -0.045 | idasanutlin 0.166 | gefitinib 0.115 | pictilisib -0.674 | [7] -0.047 | [4] 0.057 | [5] 0.151 | duvelisib 0.11 | gandotinib -0.193 | tozasertib -0.131 | [6] -0.19

RUNX1 isoform 8 (UniProt Q01196)
inactive: [1] -0.055 | filanesib -0.084 | idasanutlin 0.075 | alisertib -0.292 | [2] 0.053 | gefitinib -0.074 | [3] -0.011 | lapatinib -0.001 | pictilisib 0.24 | [7] 0.106 | crizotinib -0.066 | [4] 0.089 | duvelisib -0.045 | gandotinib 0.088 | [6] 0.178 | doramapimod 0.054 | ispinesib 0.155

RPS19 (UniProt M0R2L9)
inactive: idasanutlin -0.034 | alisertib -0.463 | [2] -0.158 | gefitinib 0.375 | [3] -0.331 | lapatinib -0.341 | tozasertib -0.034

SH3PXD2B (UniProt A1X283)
UniProt A1X283, sequence (A1X283 whole entry, looked up): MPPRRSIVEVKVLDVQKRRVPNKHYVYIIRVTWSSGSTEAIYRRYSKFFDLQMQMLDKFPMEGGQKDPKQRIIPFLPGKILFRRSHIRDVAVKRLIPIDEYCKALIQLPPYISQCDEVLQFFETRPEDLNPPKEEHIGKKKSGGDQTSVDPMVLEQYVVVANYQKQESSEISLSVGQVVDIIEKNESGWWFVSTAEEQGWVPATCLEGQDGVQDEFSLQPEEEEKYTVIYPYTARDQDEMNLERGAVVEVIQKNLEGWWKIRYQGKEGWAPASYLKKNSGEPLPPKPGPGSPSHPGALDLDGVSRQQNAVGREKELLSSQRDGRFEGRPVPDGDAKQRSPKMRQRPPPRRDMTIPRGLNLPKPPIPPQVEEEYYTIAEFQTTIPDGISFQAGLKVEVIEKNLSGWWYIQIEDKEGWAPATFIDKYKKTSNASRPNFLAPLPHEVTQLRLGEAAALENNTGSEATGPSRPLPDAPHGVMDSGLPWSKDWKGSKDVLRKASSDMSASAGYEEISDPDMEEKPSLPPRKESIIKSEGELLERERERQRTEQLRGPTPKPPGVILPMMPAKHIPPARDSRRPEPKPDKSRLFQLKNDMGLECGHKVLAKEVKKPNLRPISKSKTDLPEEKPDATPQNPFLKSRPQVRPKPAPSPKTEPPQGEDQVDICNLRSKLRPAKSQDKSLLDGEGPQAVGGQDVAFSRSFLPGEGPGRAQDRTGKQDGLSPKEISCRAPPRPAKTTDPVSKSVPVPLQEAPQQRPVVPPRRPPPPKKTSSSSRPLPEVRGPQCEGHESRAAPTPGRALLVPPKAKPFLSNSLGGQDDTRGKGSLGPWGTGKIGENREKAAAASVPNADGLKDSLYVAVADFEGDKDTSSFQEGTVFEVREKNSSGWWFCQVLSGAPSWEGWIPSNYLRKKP
inactive: filanesib -0.06 | zotarolimus -0.003 | idasanutlin -0.174 | alisertib -0.02 | gefitinib 0.149 | [3] -0.037 | pictilisib 0.162 | [7] 0.002 | [4] 0.246 | [5] 0.055 | gandotinib 0.077 | tozasertib -0.1

RNF26 (UniProt Q9BY78)
UniProt Q9BY78, sequence (Q9BY78 whole entry, looked up): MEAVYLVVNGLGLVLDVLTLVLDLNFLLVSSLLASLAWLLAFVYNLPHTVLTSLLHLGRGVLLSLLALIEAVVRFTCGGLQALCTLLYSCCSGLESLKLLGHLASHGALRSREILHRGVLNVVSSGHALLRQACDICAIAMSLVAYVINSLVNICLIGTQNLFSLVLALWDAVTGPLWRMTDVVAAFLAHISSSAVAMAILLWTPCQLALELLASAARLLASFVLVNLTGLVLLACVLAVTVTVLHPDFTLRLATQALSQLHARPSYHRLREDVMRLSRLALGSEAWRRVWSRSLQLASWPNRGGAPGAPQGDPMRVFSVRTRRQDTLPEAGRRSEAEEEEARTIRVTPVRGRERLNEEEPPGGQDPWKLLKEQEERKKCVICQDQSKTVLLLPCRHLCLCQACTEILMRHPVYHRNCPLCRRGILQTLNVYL
inactive: pictilisib 0.065 | gandotinib 0.008 | ispinesib -0.829

SF3B5 (UniProt Q9BWJ5)
inactive: [1] 0.19 | filanesib 0.2 | idasanutlin 0.085 | alisertib -0.122 | [2] -0.026 | gefitinib 0.027 | [3] 0.044 | lapatinib -0.051 | pictilisib -0.069 | [7] 0.027 | crizotinib -0.012 | [4] 0.176 | duvelisib 0.358 | gandotinib 0.087 | tozasertib -0.152 | [6] 0.002 | doramapimod -0.089

RPAIN isoform 8 (UniProt Q86UA6)
UniProt Q86UA6, sequence (Q86UA6 whole entry, looked up): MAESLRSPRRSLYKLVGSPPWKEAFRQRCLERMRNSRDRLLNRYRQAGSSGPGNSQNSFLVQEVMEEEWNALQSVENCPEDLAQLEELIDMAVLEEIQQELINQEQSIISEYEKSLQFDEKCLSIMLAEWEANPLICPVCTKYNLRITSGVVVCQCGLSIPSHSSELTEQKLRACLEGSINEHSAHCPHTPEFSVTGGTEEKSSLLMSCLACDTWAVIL
inactive: [1] -0.055 | filanesib 0.006 | zotarolimus 0.028 | idasanutlin 0.109 | [2] -0.061 | lapatinib -0.063 | [7] -0.024 | crizotinib 0.144 | [4] 0.385 | [5] -0.039 | duvelisib 0.123 | tozasertib 0.07 | [6] 0.078 | doramapimod -0.04 | ispinesib -0.155

RAP2C (UniProt Q9Y3L5)
UniProt Q9Y3L5, sequence (Q9Y3L5 whole entry, looked up): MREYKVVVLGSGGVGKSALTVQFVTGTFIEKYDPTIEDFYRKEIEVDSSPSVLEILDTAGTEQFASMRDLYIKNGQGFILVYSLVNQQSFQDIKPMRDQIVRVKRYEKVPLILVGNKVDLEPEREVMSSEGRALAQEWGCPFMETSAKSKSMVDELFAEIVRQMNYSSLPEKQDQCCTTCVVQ
active: pictilisib -0.799 | gandotinib -0.742
inactive: filanesib -0.011 | zotarolimus -0.031 | idasanutlin 0.008 | alisertib -0.073 | [2] 0.016 | gefitinib -0.01 | [3] 0.031 | lapatinib 0.1 | [7] -0.046 | [4] 0.007 | [5] -0.144 | duvelisib 0.06 | tozasertib -0.039 | [6] -0.108 | ispinesib 0.009

SERINC1 (UniProt Q9NRX5)
inactive: [1] 0.073 | filanesib -0.146 | idasanutlin 0.233 | alisertib 0.073 | [2] -0.208 | gefitinib -0.266 | [3] -0.167 | lapatinib -0.227 | [7] 0.075 | crizotinib -0.197 | [4] 0.037 | duvelisib 0.03 | tozasertib 0.125 | [6] -0.016 | doramapimod 0.068 | ispinesib -0.048

RALGPS2 (UniProt Q86X27)
inactive: [1] 0.246 | zotarolimus 0.038 | idasanutlin -0.062 | alisertib 0.109 | [3] 0.132 | pictilisib 0.165 | crizotinib -0.237 | [4] -0.199 | [5] 0.222 | duvelisib -0.117 | gandotinib 0.08 | tozasertib -0.112 | [6] 0.106 | doramapimod 0.289

SAFB2 (UniProt K7EQU4)
inactive: [1] 0.115 | gefitinib -0.126 | crizotinib -0.244 | [4] 0.275 | doramapimod -0.04

RBM48 isoform 2 (UniProt Q5RL73)
UniProt Q5RL73, sequence (Q5RL73 whole entry, looked up): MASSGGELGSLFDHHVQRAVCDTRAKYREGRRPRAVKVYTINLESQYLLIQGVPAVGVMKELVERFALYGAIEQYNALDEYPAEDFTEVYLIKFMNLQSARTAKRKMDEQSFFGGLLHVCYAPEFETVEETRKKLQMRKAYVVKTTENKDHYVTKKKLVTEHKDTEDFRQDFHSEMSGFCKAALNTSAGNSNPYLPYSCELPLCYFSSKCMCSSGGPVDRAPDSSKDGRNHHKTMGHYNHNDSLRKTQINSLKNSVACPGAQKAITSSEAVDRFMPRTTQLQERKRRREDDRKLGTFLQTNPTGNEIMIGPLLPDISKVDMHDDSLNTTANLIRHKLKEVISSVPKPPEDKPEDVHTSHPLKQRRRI
inactive: [1] -0.046 | filanesib -0.049 | zotarolimus -0.076 | idasanutlin 0.04 | [2] -0.046 | gefitinib -0.024 | lapatinib 0.011 | pictilisib -0.083 | [7] 0.081 | crizotinib 0.25 | [4] -0.069 | [5] -0.06 | gandotinib 0.152 | tozasertib -0.245 | doramapimod 0.041 | ispinesib 0.072
